High-throughput results (PubChem BioAssay)
SRC3 TRFRET art: TR-FRET detection interference compounds, artefact control for PPARgamma SRC-3 recruitment agonists, biochemical, TR-FRET ratio | TR-FRET artefact counter-screen, PPARgamma/SRC-3 format; active compounds read high | TR-FRET ratio at 8 µM | actives 0.39% (n = 99,000) | AID 1048, 2008; in the data active means TR-FRET ratio above about 2000
PPARg SRC-1 ag: PPARgamma agonists recruiting SRC-1 coactivator, primary screen, biochemical. PPARgamma-SRC-1 coactivator recruitment biochemical assay. activation, % at 8 µM. actives 0.41% (n = 200,000). AID 631, 2007; in the data active means activation above about 19%;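 further: 0% = DMSO and 100% = reference agonist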
Target sequence (P37231 whole entry, looked up): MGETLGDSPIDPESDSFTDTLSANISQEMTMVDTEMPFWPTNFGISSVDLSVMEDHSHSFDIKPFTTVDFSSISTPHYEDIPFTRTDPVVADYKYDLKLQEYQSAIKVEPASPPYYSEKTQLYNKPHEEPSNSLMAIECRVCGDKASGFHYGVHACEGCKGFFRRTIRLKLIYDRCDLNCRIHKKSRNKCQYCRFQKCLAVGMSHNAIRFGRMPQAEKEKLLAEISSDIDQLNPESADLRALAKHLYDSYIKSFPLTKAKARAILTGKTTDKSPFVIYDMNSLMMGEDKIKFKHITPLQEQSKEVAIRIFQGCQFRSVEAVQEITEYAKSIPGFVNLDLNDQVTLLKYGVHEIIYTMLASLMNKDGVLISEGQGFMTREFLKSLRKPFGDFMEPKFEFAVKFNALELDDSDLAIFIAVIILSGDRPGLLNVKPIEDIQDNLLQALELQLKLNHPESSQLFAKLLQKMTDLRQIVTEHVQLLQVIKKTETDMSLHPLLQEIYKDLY
PPARg SRC-2 ag: agonists of PPARg-SRC-2 recruitment, primary screen, biochemical, HTS. Peroxisome proliferator-activated receptor gamma (Homo sapiens), P37231. PPARgamma LBD-SRC-2 recruitment. activation, % at 8 µM. actives 0.34% (n = 200,000). AID 1032, 2008;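 further: 0% = vehicle and 100% = reference agonist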
TR-FRET SRC-2 ct: TR-FRET signal artefacts, primary screen, artefact control for PPARgamma SRC-2 agonist project, biochemical. actives 0.4% (n = 200,000). TR-FRET ratio at 8 µM. AID 1049, 2008. TR-FRET artefact counter-screen; active compounds read high; in the data active means TR-FRET ratio above about 2000
SRC1 TRFRET art: TR-FRET detection interference compounds, primary screen, artefact control for PPARgamma SRC-1 recruitment agonists, biochemical, TR-FRET emission ratio. TR-FRET detection artefact counter-screen; active compounds read high. TR-FRET ratio at 8 µM. actives 0.34% (n = 99,000). AID 1051, 2008; in the data active means TR-FRET ratio above about 2300
PPARg SRC3 recr: PPARgamma agonists recruiting SRC-3 coactivator, primary screen, biochemical. Peroxisome proliferator-activated receptor gamma (Homo sapiens), P37231. biochemical PPARgamma/SRC-3 coactivator recruitment assay. activation, % at 8 µM. actives 0.26% (n = 200,000). AID 731, 2007; in the data active means activation above about 23%;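 further: 0% = DMSO and 100% = reference agonist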
PPARg SRC2 conf: agonists of PPARgamma SRC-2 coactivator recruitment, confirmation, biochemical, HTS; actives 52% (n = 790); activation, % at 8 µM; shares compounds with PPARg SRC3 recr; biochemical SRC-2 recruitment by PPARgamma;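 further: 0% = vehicle alone and 100% = reference agonist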
PPARg SRC1 ag: PPARgamma agonists recruiting SRC-1 coactivator, confirmation, biochemical; shares compounds with PPARg SRC3 recr; activation, % at 8 µM; PPARgamma–SRC-1 coactivator recruitment biochemical assay; actives 43% (n = 790); in the data active means activation above about 20%;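 further: 0% = vehicle wells and 100% = reference agonist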
PPARg SRC3 ag: PPARgamma-driven SRC-3 coactivator recruitment agonists, confirmation, biochemical; shares compounds with PPARg SRC3 recr; biochemical PPARgamma-SRC-3 coactivator recruitment, agonist mode; activation, % at 8 µM; actives 29% (n = 790); in the data active means activation above about 24%;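 further: 0% = vehicle wells and 100% = reference agonist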
The depositor's hits bear a star; . = no result shown. In the library only some 0.9% were active in any assay of this set; here they are far more common. Unless noted, no stated cut-off is given here; in the data, active means activation above about 22%; inactive means the rest.

SMILES	SRC3 TRFRET art	PPARg SRC-1 ag	PPARg SRC-2 ag	TR-FRET SRC-2 ct	SRC1 TRFRET art	PPARg SRC3 recr	PPARg SRC2 conf	PPARg SRC1 ag	PPARg SRC3 ag
CCn1c(=O)cc(SCC(=O)N2CCN(C3CCCCC3)CC2)c2ccccc21	.	19.3*	35.2*	2255*	.	36.5*	27.1*	17.1	18.2
CCOc1ccc(CCNC(=O)COC(=O)c2nc3nc(C)cc(C)n3n2)cc1OCC	1665	-2.7	0.3	1560	1732	2.4	.	.	.
CC(Nc1cccnc1)=C(C#N)C#N	1528	2.1	-6.7	1611	1761	1.7	.	.	.
N#Cc1cc2ccccc2nc1SCc1cccnc1	1426	0.1	-0.5	1334	1739	-1.2	.	.	.
c1cc2c(cnc3cscc32)s1	2526*	48.8*	53.0*	2391*	3316*	28.9*	62.3*	50.6*	41.9*
CCN1CCCC1CNC(=O)CSc1cc(=O)n(CC)c2ccccc12 (stereo not drawn)	.	23.1*	25.6*	2187*	.	41.5*	26.6*	14.6	18.0
Cc1ccc(C)n1-c1ccc(C(=O)N/N=C/c2ccncc2)cc1	1404	-2.3	0.7	1323	1815	-0.7	.	.	.
O=C(Nc1ccccc1)c1ccc(-c2ccccc2)s1	2060*	39.4*	38.5*	2178*	2787*	16.9	43.5*	34.6*	26.2*
CC[n+]1c(/C=C/c2ccc(N(C)C)cc2)ccc2ccccc21	2785*	61.3*	64.0*	2167*	3540*	47.1*	52.5*	38.6*	30.1*
COCCNC(=O)CSc1c2c(nc3ccc(Cl)cc13)CCCC2	2446*	39.1*	31.2*	2154*	2521*	19.9	18.6	10.1	12.0
CCOc1ccc2oc(C(=O)OCC(=O)NC3CC3)c(C)c2c1	1305	-4.6	0.2	1332	1569	0.3	.	.	.
Nc1nc(-c2c[nH]c3ccccc23)cs1	.	20.0*	12.7	1857	.	35.9*	21.9*	11.8	13.0
CCn1c(=O)cc(OCC(=O)N2CCCCCC2)c2ccccc21	.	5.0	4.2	1453	.	1.4	.	.	.
CC(C)OC(=O)C(C)Nc1n[nH]c(=S)[nH]c1=O (stereo not drawn)	3327*	71.3*	66.2*	3006*	3785*	45.1*	98.2*	73.8*	63.5*
COc1ccc(-c2nc(NC(=O)c3n[nH]c(=O)c4ccccc34)sc2C)cc1	1737	2.4	8.9	1626	1923	-0.6	.	.	.
O=C(CNS(=O)(=O)c1ccc2ccccc2c1)OCC(=O)c1ccc(Br)s1	.	33.3*	60.9*	2540*	.	68.7*	55.1*	35.1*	38.0*
CCn1c(=O)cc(SCC(=O)N2CCN(C)CC2)c2ccccc21	.	27.3*	33.8*	2120*	.	39.8*	30.0*	19.9*	20.7
Cc1cc(C)n(-c2ccc(C(=O)OCC(=O)c3ccc(Br)s3)cc2)n1	.	20.5*	27.6*	3035*	.	35.6*	29.5*	22.0*	19.8
COC(=O)c1[nH]c2ccc(Br)cc2c1NC(=O)CN1CCCc2ccccc21	.	31.5*	42.5*	2282*	.	50.3*	15.7	9.9	7.1
O=C(Sc1nnc(-c2ccccc2)o1)N1c2ccccc2Sc2ccccc21	.	16.5	31.1*	1691	.	25.2	48.4*	33.6*	32.8*
NC(=O)CC[C@H](NC(=O)c1ccc(F)cc1)C(=O)OCC(=O)Nc1ccc(N2CCOCC2)cc1	1649	4.8	0.4	1595	1635	-1.9	.	.	.
Cc1cccc(OCC(=O)Nc2nnc(-c3ccco3)s2)c1	2164*	27.9*	28.0*	2106*	2686*	20.4	35.9*	28.3*	22.4
CC(=O)c1sc(N2CCOCC2)nc1-c1ccccc1	2416*	33.3*	16.8	2097*	2416*	26.9*	36.5*	27.8*	23.6
O=C(Cc1ccccc1)Nc1nnc(-c2ccco2)s1	.	36.8*	31.5*	2292*	.	36.8*	30.6*	24.2*	18.4
O=C(COC(=O)c1cc(-c2cccc3ccccc23)nc2ccccc12)NC1CCS(=O)(=O)C1 (stereo not drawn)	2043	8.9	10.2	1761	2123	9.7	.	.	.
SMILES	SRC3 TRFRET art	PPARg SRC-1 ag	PPARg SRC-2 ag	TR-FRET SRC-2 ct	SRC1 TRFRET art	PPARg SRC3 recr	PPARg SRC2 conf	PPARg SRC1 ag	PPARg SRC3 ag
O=c1oc(-c2ccccc2F)nc2c1cnn2-c1ccccc1	.	22.9*	18.4	1482	.	23.6	14.0	24.5*	27.3*
CC(C)NC(=S)N(CCc1ccncc1)C(C)C	1507	3.8	14.1	1610	1719	-0.3	.	.	.
CCOC(=O)c1c(NC(=O)CSc2nnc(Cc3ccccc3)o2)sc(C(C)=O)c1C	.	16.2	36.4*	2328*	.	43.6*	20.1	13.1	14.8
CCCc1[nH]nc2c1C(c1ccc(OCCN3CCOCC3)c(OC)c1)C(C#N)=C(N)O2 (stereo not drawn)	1561	5.2	1.6	1424	1811	-1.5	.	.	.
CC(C(=O)N1CCCCCC1)c1ccc([N+](=O)[O-])cc1 (stereo not drawn)	1540	8.4	6.8	1671	1754	1.6	.	.	.
COc1ccc(NC(=O)/C=C/c2cc(Br)ccc2OC)cc1	.	0.3	-3.2	1651	.	-0.1	.	.	.
O=C(NCc1ccco1)c1cc(-c2ccncc2)nc2ccccc12	.	0.8	0.3	1597	.	2.2	.	.	.
CS(=O)(=O)N1CCN(c2nc(-c3ccccc3)cs2)CC1	.	4.4	-1.2	1400	.	4.6	.	.	.
O=C(O)Cc1cc(C(=O)Nc2ccc(Br)cc2)sc1-c1ccccc1	2260*	33.1*	22.5*	2211*	2611*	16.1	16.3	15.4	11.0
NS(=O)(=O)c1ccc(CCNC(=O)c2cc(-c3ccccc3)nc3ccccc23)cc1	1586	-0.9	-1.2	1481	1708	0.3	.	.	.
CCOCCCNC(=O)/C(C#N)=C/c1ccc(Cl)c([N+](=O)[O-])c1	1683	16.0	10.9	1826	1865	30.1*	10.1	19.5	20.1
S=c1[nH]c(-c2ccc(Cl)cc2)cs1	2141*	26.7*	29.6*	1997*	2339*	16.7	27.1*	19.1	16.9
